According to the supplement of paper PMC10849652:
Targets with a hit are over-represented here; the source holds about 7,900 in all. About 0.6% of all pairs of compound and target were hits.

Columns and labels:
Assay in all cases: log2 fold change, soluble protein after heating vs DMSO (PISA); higher = thermal stabilisation; K562 cells, 10 uM, 30 min; active = over 0.2 and 3.5 SD of the protein, either way, in both replicates (recomputed)
[1] = compound: COC1=CC=C(C=C1)CN2C=CC3=C2C=C(C=C3)C(=O)NO
Summary of the method: (§1)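 K562 cells at 2×10^6 cells/mL were exposed to 10 μM compound for 30 min, then aliquots were heated for 3 min across 48°C-58°C, pooled, and extracted in PBS containing 0.5% NP-40 at 4°C. The supernatant after 21,000xg for 90 min was taken as soluble protein and measured by TMTpro 16plex LC-MS/MS with channel sums equalised. Thermal stability is reported relative to control samples, with values from duplicates. Fold changes are given on a log2 scale.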

filanesib = compound: CON(C)C(=O)N1N=C(c2cc(F)ccc2F)S[C@@]1(CCCN)c1ccccc1 [filanesib]
Summary of the method: as §1

zotarolimus = compound: CO[C@H]1C[C@@H]2CC[C@@H](C)[C@@](O)(O2)C(=O)C(=O)N2CCCC[C@H]2C(=O)O[C@H]([C@H](C)C[C@@H]2CC[C@H](n3cnnn3)[C@H](OC)C2)CC(=O)[C@H](C)/C=C(\C)[C@@H](O)[C@@H](OC)C(=O)[C@H](C)C[C@H](C)/C=C/C=C/C=C/1C [zotarolimus]
Summary of the method: as §1

idasanutlin = compound: COc1cc(C(=O)O)ccc1NC(=O)[C@@H]1N[C@@H](CC(C)(C)C)[C@](C#N)(c2ccc(Cl)cc2F)[C@H]1c1cccc(Cl)c1F [idasanutlin]
Summary of the method: as §1

alisertib = compound: COc1cc(Nc2ncc3c(n2)-c2ccc(Cl)cc2C(c2c(F)cccc2OC)=NC3)ccc1C(=O)O [alisertib]
Summary of the method: as §1

[2] = compound: COc1cc2nc(-c3cc(F)ccc3O)nc(N[C@@H]3CNC[C@H]3C(C)(C)O)c2cc1OC
Summary of the method: as §1

gefitinib = compound: COc1cc2ncnc(Nc3ccc(F)c(Cl)c3)c2cc1OCCCN1CCOCC1 [gefitinib]
Summary of the method: as §1

[3] = compound: COc1cccc2cc(-c3nc([C@H]4CC[C@H](C(=O)O)CC4)n4ncnc(N)c34)[nH]c12
Summary of the method: as §1

lapatinib = compound: CS(=O)(=O)CCNCc1ccc(-c2ccc3ncnc(Nc4ccc(OCc5cccc(F)c5)c(Cl)c4)c3c2)o1 [lapatinib]
Summary of the method: as §1

pictilisib = compound: CS(=O)(=O)N1CCN(Cc2cc3nc(-c4cccc5[nH]ncc45)nc(N4CCOCC4)c3s2)CC1 [pictilisib]
Summary of the method: as §1

Measured: log2 fold change

NSMCE2 (UniProt Q96MF7)
Sequence of UniProt Q96MF7 (Q96MF7 whole entry, looked up): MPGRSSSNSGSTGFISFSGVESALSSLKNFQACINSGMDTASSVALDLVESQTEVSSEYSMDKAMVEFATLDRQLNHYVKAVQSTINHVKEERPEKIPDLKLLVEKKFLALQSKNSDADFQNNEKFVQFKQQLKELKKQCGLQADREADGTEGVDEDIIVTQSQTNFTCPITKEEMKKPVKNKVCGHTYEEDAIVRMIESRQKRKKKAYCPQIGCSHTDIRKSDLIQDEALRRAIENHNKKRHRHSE
inactive: [1] -0.029 | filanesib 0.045 | zotarolimus 0.018 | idasanutlin 0.027 | alisertib -0.076 | [2] 0.018 | gefitinib -0.009 | [3] -0.018 | lapatinib 0.023
active: pictilisib -0.233

MXRA7 (UniProt P84157)
Sequence of UniProt P84157 (P84157 whole entry, looked up): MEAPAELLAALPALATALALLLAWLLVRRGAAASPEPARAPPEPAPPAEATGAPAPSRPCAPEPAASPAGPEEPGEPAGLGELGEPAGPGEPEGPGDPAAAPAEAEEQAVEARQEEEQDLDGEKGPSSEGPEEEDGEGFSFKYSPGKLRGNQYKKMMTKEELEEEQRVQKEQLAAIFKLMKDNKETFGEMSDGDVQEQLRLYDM
inactive: [1] -0.248 | filanesib 0.135 | zotarolimus 0.023 | idasanutlin -0.066 | alisertib -0.017 | [2] -0.007 | gefitinib 0.058 | [3] 0.067 | lapatinib 0 | pictilisib -0.053

NMRAL1 (UniProt Q9HBL8)
Sequence of UniProt Q9HBL8 (Q9HBL8 whole entry, looked up): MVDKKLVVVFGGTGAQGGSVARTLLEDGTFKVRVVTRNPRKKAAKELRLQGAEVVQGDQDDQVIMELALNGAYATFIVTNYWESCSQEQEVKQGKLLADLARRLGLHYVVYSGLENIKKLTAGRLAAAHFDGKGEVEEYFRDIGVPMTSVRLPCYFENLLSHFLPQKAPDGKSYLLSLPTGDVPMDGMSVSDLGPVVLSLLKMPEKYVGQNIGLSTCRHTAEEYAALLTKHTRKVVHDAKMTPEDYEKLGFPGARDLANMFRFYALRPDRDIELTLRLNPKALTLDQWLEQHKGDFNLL
inactive: [1] 0.678 | filanesib -0.084 | zotarolimus 0.135 | idasanutlin -0.268 | alisertib -0.099 | [2] 0.184 | gefitinib 0.257 | [3] 0.003 | lapatinib -0.003 | pictilisib 0.83

NUDT1 (UniProt P36639)
inactive: [1] 0.043 | filanesib -0.06 | zotarolimus -0.068 | idasanutlin -0.169 | alisertib -0.017 | [2] 0.11 | gefitinib 0.354 | [3] -0.046 | lapatinib -0.016 | pictilisib -0.01

NIPSNAP3B (UniProt Q9BS92)
inactive: [1] -0.033 | filanesib -0.168 | zotarolimus 0.013 | idasanutlin 0.046 | alisertib -0.046 | [2] -0.071 | gefitinib -0.138 | [3] 0.009 | lapatinib -0.09 | pictilisib 0.002

NHLRC2 (UniProt Q8NBF2)
Sequence of UniProt Q8NBF2 (Q8NBF2 whole entry, looked up): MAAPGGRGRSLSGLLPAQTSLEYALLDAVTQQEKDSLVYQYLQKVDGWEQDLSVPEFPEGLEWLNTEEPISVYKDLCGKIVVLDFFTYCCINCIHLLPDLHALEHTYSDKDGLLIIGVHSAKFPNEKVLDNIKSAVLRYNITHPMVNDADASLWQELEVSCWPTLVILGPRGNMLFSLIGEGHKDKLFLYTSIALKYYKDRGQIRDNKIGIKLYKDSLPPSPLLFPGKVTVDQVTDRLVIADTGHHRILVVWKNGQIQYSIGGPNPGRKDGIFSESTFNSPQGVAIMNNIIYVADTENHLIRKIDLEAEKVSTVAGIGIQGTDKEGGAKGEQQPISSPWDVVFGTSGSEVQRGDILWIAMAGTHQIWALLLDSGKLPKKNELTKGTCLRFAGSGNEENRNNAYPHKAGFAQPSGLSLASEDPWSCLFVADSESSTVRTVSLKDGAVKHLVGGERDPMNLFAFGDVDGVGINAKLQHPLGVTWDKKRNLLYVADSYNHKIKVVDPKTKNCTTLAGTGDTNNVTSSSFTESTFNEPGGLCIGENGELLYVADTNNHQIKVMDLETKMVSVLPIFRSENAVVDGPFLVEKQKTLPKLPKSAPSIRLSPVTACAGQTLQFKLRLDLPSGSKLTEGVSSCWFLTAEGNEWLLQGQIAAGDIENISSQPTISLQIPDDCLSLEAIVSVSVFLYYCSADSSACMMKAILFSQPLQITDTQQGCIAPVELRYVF
inactive: [1] -0.084 | filanesib -0.062 | zotarolimus -0.001 | idasanutlin -0.061 | alisertib 0.1 | [2] 0.061 | gefitinib -0.011 | [3] 0.123 | lapatinib -0.057 | pictilisib 0.062

MYH16 (UniProt Q9H6N6)
inactive: filanesib -0.263 | zotarolimus -0.118 | idasanutlin -0.066 | alisertib 0.163 | [2] -0.052 | gefitinib -0.03 | [3] -0.031 | lapatinib 0.204 | pictilisib -0.448
active: [1] 0.886

NECTIN2 (UniProt Q92692)
inactive: [1] -0.028 | filanesib 0.027 | zotarolimus -0.042 | idasanutlin -0.003 | alisertib -0.084 | [2] 0.011 | gefitinib 0.06 | [3] 0.014 | lapatinib -0.01 | pictilisib 0.021

NPM3 (UniProt O75607)
Sequence of UniProt O75607 (O75607 whole entry, looked up): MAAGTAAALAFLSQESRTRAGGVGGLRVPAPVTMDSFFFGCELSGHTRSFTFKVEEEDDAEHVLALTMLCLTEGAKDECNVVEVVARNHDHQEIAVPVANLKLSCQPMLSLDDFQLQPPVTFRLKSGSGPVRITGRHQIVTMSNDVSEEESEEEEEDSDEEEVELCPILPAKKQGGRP
inactive: [1] 0.123 | filanesib 0.116 | zotarolimus 0.104 | idasanutlin 0.258 | alisertib -0.205 | [2] 0.006 | gefitinib -0.011 | [3] -0.069 | lapatinib -0.003 | pictilisib -0.025

MSL1 (UniProt Q68DK7)
Sequence of UniProt Q68DK7 (Q68DK7 whole entry, looked up): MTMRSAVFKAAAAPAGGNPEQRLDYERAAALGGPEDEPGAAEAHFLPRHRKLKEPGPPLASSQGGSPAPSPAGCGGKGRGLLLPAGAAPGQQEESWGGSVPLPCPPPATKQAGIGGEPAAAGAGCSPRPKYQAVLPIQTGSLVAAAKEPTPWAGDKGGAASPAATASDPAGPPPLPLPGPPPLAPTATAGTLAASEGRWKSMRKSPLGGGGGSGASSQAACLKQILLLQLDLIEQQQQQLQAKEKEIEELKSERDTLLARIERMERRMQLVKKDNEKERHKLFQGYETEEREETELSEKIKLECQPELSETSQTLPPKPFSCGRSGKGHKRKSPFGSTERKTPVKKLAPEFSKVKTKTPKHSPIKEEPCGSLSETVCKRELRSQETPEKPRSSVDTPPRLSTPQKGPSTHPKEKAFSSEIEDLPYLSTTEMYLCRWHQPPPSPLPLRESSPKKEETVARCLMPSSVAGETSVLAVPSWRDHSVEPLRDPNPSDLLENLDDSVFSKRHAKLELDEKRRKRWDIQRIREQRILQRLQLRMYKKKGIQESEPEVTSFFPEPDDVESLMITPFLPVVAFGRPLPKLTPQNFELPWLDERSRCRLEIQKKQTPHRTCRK
inactive: [1] -0.163 | filanesib -0.013 | idasanutlin -0.113 | alisertib -0.081 | [2] 0.275 | gefitinib 0.04 | [3] -0.012 | lapatinib -0.117 | pictilisib 0.197

OXSM (UniProt Q9NWU1)
Sequence of UniProt Q9NWU1 (Q9NWU1 whole entry, looked up): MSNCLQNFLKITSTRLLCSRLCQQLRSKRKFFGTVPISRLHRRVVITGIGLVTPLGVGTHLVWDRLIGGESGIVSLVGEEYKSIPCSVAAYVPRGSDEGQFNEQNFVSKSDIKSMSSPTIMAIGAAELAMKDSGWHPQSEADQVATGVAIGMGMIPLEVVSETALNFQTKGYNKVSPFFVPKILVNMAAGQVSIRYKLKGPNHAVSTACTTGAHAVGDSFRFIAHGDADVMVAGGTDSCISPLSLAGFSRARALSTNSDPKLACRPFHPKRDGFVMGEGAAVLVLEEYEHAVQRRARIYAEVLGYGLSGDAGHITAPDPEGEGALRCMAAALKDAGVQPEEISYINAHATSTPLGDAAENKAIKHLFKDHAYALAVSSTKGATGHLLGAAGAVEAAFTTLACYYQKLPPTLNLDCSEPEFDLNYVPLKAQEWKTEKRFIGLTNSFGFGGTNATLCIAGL
inactive: [1] 0.033 | filanesib -0.014 | zotarolimus -0.005 | idasanutlin 0.039 | alisertib -0.131 | [2] -0.041 | gefitinib -0.001 | [3] 0.025 | lapatinib 0.007 | pictilisib 0.057

MTFR1L (UniProt Q9H019)
inactive: [1] 0.036 | filanesib -0.09 | zotarolimus 0.037 | idasanutlin -0.04 | [2] -0.111 | gefitinib 0.083 | lapatinib 0.044 | pictilisib 0.011

NDFIP1 (UniProt Q9BT67)
inactive: [1] 0.051 | filanesib -0.134 | zotarolimus 0.106 | idasanutlin -0.034 | alisertib -0.105 | gefitinib -0.155 | [3] -0.14 | pictilisib 0.228

OSBPL3 (UniProt Q9H4L5)
inactive: [1] -0.052 | filanesib 0.582 | zotarolimus 0.14 | idasanutlin 0.277 | [2] -0.688 | gefitinib 0.174 | lapatinib 0.391

MPHOSPH8 isoform 2 (UniProt Q99549)
inactive: [1] -0.002 | filanesib 0.128 | zotarolimus -0.191 | idasanutlin 0.062 | alisertib -0.016 | [2] 0.032 | [3] 0.125 | lapatinib 0.024

NA, A0A2R8Y3M9
inactive: [1] -0.086 | filanesib 0.079 | zotarolimus -0.419 | idasanutlin 0.279 | [2] -0.123 | gefitinib -0.168 | lapatinib -0.037 | pictilisib -0.35

MON2 isoform 5 (UniProt Q7Z3U7)
inactive: [1] -0.003 | filanesib -0.017 | zotarolimus 0.101 | idasanutlin -0.147 | alisertib 0.046 | [2] 0.091 | gefitinib 0.039 | [3] -0.004 | lapatinib 0.036 | pictilisib 0.048

NFE2 (UniProt Q16621)
inactive: [1] 0.135 | filanesib 0 | zotarolimus 0.146 | idasanutlin 0.023 | alisertib -0.056 | [2] -0.032 | gefitinib -0.008 | [3] 0.014 | lapatinib 0.007 | pictilisib 0.05

NOP58 (UniProt Q9Y2X3)
Sequence of UniProt Q9Y2X3 (Q9Y2X3 whole entry, looked up): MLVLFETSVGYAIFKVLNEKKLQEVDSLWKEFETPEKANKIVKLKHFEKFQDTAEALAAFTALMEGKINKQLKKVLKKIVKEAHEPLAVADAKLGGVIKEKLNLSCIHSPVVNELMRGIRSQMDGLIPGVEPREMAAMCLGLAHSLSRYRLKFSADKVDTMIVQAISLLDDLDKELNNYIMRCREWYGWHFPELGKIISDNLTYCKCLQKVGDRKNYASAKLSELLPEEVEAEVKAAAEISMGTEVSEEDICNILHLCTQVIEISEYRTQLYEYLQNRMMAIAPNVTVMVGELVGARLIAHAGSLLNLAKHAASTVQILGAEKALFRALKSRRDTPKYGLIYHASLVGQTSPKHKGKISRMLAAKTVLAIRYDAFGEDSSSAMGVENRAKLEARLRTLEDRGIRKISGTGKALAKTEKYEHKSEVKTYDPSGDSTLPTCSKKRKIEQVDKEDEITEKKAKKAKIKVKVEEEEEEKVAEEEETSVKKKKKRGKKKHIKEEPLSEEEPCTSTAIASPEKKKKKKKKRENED
inactive: [1] -0.124 | zotarolimus 0.044 | idasanutlin 0.229 | alisertib -0.035 | [2] -0.096 | gefitinib 0.039 | [3] -0.028 | lapatinib 0.054 | pictilisib 0.049
active: filanesib 0.528

MITF (UniProt O75030)
Sequence of UniProt O75030 (O75030 whole entry, looked up): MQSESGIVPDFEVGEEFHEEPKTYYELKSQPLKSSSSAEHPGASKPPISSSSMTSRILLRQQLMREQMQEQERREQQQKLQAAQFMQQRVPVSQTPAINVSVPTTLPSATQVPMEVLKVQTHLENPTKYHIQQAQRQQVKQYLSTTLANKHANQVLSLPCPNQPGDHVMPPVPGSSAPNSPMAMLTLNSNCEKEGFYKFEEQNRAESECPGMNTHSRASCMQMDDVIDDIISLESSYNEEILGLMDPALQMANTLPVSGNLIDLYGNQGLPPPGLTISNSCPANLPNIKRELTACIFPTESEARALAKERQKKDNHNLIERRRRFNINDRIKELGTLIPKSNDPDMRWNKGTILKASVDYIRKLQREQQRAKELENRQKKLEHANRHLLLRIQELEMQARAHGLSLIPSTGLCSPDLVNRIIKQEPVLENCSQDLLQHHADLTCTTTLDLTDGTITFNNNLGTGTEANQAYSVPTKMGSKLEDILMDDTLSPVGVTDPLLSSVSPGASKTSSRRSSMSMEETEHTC
inactive: [1] 0.122 | filanesib 0.106 | idasanutlin -0.042 | alisertib 0.008 | gefitinib -0.13 | [3] 0 | pictilisib -0.397

NDUFB10 (UniProt O96000)
inactive: [1] 0.044 | filanesib -0.025 | zotarolimus 0.006 | idasanutlin -0.035 | alisertib -0.021 | [2] -0.047 | gefitinib 0 | [3] 0.05 | lapatinib -0.035 | pictilisib 0.082

NA, A0A0B4J2A0
inactive: [1] 0.084 | filanesib -0.045 | zotarolimus -0.021 | idasanutlin -0.016 | alisertib 0.129 | [2] -0.029 | gefitinib -0.092 | [3] 0.023 | lapatinib -0.026 | pictilisib 0.05

NFATC2IP (UniProt Q8NCF5)
inactive: [1] -0.008 | filanesib -0.015 | zotarolimus -0.021 | idasanutlin -0.141 | alisertib 0.01 | [2] 0.026 | gefitinib 0 | [3] 0.056 | lapatinib 0.029 | pictilisib 0.098

OTULIN (UniProt Q96BN8)
inactive: [1] 0.022 | filanesib -0.044 | zotarolimus -0.024 | idasanutlin -0.005 | alisertib 0.086 | [2] 0.014 | gefitinib 0 | [3] -0.045 | lapatinib 0.048 | pictilisib 0.023

OPHN1 (UniProt O60890)
Sequence of UniProt O60890 (O60890 whole entry, looked up): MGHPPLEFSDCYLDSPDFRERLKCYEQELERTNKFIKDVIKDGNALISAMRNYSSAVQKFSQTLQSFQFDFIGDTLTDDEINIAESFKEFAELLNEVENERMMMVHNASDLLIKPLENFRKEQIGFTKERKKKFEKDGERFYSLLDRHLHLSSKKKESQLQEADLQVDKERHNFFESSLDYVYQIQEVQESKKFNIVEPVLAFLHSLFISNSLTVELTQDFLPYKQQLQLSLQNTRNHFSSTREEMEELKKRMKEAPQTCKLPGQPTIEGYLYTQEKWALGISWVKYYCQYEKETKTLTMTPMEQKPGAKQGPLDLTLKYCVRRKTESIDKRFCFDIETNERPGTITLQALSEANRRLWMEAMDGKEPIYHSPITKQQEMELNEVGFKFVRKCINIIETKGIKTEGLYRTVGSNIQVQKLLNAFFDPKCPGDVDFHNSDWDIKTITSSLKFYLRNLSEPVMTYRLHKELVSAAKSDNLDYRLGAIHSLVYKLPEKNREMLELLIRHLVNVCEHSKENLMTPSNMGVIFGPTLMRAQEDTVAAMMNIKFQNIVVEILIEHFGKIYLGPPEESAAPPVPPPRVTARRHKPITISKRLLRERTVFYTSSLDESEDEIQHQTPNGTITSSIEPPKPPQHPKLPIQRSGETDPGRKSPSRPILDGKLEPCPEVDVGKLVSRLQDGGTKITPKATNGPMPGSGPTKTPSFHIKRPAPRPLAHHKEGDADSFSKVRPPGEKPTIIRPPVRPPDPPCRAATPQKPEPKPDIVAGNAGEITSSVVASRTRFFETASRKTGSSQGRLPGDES
inactive: [1] -0.261 | filanesib -0.004 | zotarolimus -0.049 | idasanutlin -0.015 | alisertib -0.036 | gefitinib -0.002 | [3] 0.04 | pictilisib 0.242

OTUD4 (UniProt Q01804)
inactive: [1] -0.122 | filanesib 0.182 | zotarolimus 0.022 | idasanutlin 0.063 | alisertib -0.106 | [2] -0.062 | gefitinib 0.039 | [3] 0.013 | lapatinib 0.095 | pictilisib -0.025

MYH10 isoform 3 (UniProt P35580)
inactive: [1] 0.092 | filanesib -0.116 | zotarolimus 0.011 | idasanutlin -0.065 | alisertib -0.025 | [2] 0.036 | gefitinib -0.005 | [3] -0.007 | lapatinib -0.006 | pictilisib -0.033

NFX1 (UniProt Q12986)
inactive: [1] -0.152 | filanesib 0.133 | zotarolimus -0.141 | idasanutlin 0.102 | alisertib 0.203 | [2] 0.079 | gefitinib 0.037 | [3] -0.012 | lapatinib 0.112 | pictilisib 0.004

PAFAH2 (UniProt Q99487)
inactive: [1] -0.025 | filanesib -0.089 | zotarolimus 0.012 | idasanutlin 0.153 | [2] 0.043 | lapatinib -0.037

MRPS35 (UniProt P82673)
inactive: [1] 0.018 | filanesib 0.024 | zotarolimus 0.051 | idasanutlin -0.168 | alisertib -0.04 | [2] 0.026 | gefitinib -0.054 | [3] -0.13 | lapatinib 0.022 | pictilisib -0.021

MUL1 (UniProt Q969V5)
Sequence of UniProt Q969V5 (Q969V5 whole entry, looked up): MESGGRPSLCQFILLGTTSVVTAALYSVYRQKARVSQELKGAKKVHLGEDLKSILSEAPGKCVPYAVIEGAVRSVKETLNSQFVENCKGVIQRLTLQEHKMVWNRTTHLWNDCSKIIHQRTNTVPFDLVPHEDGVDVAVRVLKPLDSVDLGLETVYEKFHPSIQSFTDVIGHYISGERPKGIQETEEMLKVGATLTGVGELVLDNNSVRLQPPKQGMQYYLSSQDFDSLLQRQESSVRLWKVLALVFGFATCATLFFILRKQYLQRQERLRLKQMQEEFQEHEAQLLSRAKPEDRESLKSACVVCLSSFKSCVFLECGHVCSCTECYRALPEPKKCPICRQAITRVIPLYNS
inactive: [1] -0.044 | filanesib 0.042 | zotarolimus -0.064 | idasanutlin -0.052 | alisertib 0.069 | [2] -0.05 | gefitinib 0.017 | [3] -0.08 | lapatinib 0.006 | pictilisib 0.006

NIPSNAP2 (UniProt O75323)
inactive: [1] 0.074 | filanesib -0.065 | zotarolimus 0.008 | idasanutlin -0.022 | alisertib 0.003 | [2] 0.007 | gefitinib 0.045 | [3] -0.038 | pictilisib 0.079
active: lapatinib 0.224
